# Experimental data published in PubChem BioAssay (EPA / NIEHS).
# Inconclusive results are not listed. Activity calls are given as the source filed them. Rule for the calls: active = hit-call score of the fitted dose curve at least 0.9, where 1 is the maximum; inconclusive = response in the unintended direction; inactive = score below 0.9.
# Legend:
# [1] = NVS_IC_rCaBTZCHL: NovaScreen (NVS) Ion Channel Assay for Calcium Channel, Type L, Benzothiazepine Site (CaBTZCHL) (AID 2283337)
# In short: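 Competitive displacement of a site-specific radioligand from rat cortex membranes, measured as signal loss against DMSO baseline by filter radiodetection after 1.5 h. Single-point 25 uM primary screen.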
# [2] = tested on: guinea pig Histamine Receptor (H2), gene 100729734; experiment: NVS_GPCR_gH2: NovaScreen (NVS) G Protein-Coupled Receptor Assay for guinea pig Histamine Receptor (H2) (AID 2283342)
# In short: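 Radioligand displacement on guinea pig striatal membranes, 1 h after dosing, filter-based scintillation counting; loss of signal versus DMSO. Single-point screen at 25 uM in duplicate, then concentration-response up to 50 uM.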
# [3] = biological target: Androgen Receptor/SRC-1 Co-activator, AR (gene 367) (UniProt P10275); experiment: OT_AR_ARSRC1_0960: Odyssey Thera (OT) 16-hour HEK293T Protein-Complementation Assay for Androgen Receptor/SRC-1 Co-activator (AID 2283353);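 note: actives raise the signal above DMSO so potency reflects increased AR and SRC-1 complex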
# In short: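 Interaction of AR with SRC-1 was followed by YFP fragment complementation in HEK293T cells after 16 h of dosing. Gain of nuclear-over-cytoplasmic 488 nm fluorescence against DMSO controls defined activity.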
# [4] = biological target: Androgen Receptor/SRC-1 Co-activator, AR (gene 367) (UniProt P10275); experiment: OT_AR_ARSRC1_0480: Odyssey Thera (OT) 8-hour HEK293T Protein-Complementation Assay for Androgen Receptor/SRC-1 Co-activator (AID 2283354);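 note: hits raise the complementation signal above DMSO so AC50 marks enhancers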
# In short: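 Measures AR/SRC-1 binding by Venus YFP fragment complementation in HEK293T stable lines at 8 h post-dose. Imaging quantifies the 488nm nucleus/cytoplasm ratio in ≥400 cells; DMSO defines baseline.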
# [5] = biological target: Estrogen receptor beta (Homo sapiens) (UniProt Q92731); experiment: OT_ER_ERbERb_0480: Odyssey Thera (OT) 8-hour HEK293T Protein-Complementation Assay for Estrogen Receptor-beta/-beta Homodimer (AID 2283357);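 note: active means signal gain over DMSO baseline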
# In short: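 Cells (HEK293T, stable ER-beta LBD PCA pair) are treated 8 hours, fixed and Draq5-stained; signal is fluorescence intensity increase relative to vehicle, fitted in the gain direction.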
# [6] = biological target: rat Glycine Receptor, Strychnine-sensitive (GlyRStrySens), Glra1 (gene 25674) (UniProt P07727); experiment: NVS_LGIC_rGlyRStrySens: NovaScreen (NVS) Ligand-Gated Ion Channel Assay for rat Glycine Receptor, Strychnine-sensitive (GlyRStrySens) (AID 2283341)
# In short: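 Radioligand displacement on rat spinal cord membranes, 1 hr, filter scintillation read-out. Single-concentration duplicate screen at 25 uM; chemicals meeting threshold (e.g., 30% inhibition) rerun in concentration-response up to 50 uM. Loss of binding fitted versus DMSO.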
# [7] = biological target: Estrogen receptor (Homo sapiens) (UniProt P03372); experiment: OT_ER_ERaERa_1440: Odyssey Thera (OT) 24-hour HEK293T Protein-Complementation Assay for Estrogen Receptor-alpha/-alpha Homodimer (AID 2283349);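 note: hits raise fluorescence above DMSO for agonists and antagonists alike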
# In short: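 Protein-fragment complementation between two human ERα ligand-binding domains (aa 310-547) in stably transfected HEK293T cells was monitored after 24 h treatment, using fluorescence intensity relative to vehicle controls.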
# [8] = biological target: Estrogen receptor (Homo sapiens) (UniProt P03372); experiment: OT_ER_ERaERa_0480: Odyssey Thera (OT) 8-hour HEK293T Protein-Complementation Assay for Estrogen Receptor-alpha/-alpha Homodimer (AID 2283351);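 note: rise in fluorescence from reassembled reporter fragments on ERα LBD homodimer in nucleus or whole cell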
# In short: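 Binding reporter in which dimerisation of ERα LBD (aa 310-547) fusions reconstitutes a fluorescent reporter in HEK293T cells. Compounds incubated 8 h; mean fluorescence intensity increase versus DMSO scored.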
# [9] = biological target: Retinoic acid receptor alpha (Homo sapiens) (UniProt P10276); experiment: NVS_NR_hRAR_Antagonist: NovaScreen (NVS) Nuclear Receptor Binding Assay for human Retinoic Acid Alpha Receptor Antagonism (RAR) (AID 2283358)
# In short: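 TR-FRET, cell-free, antagonist format; 2 h incubation after dosing; DMSO = baseline; signal loss fitted; 25 uM duplicate primary, then conc. series.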
# [10] = biological target: rat Glutamate, MK-801 Agonist Site (GluNMDA_MK801), Grin1 (gene 24408) (UniProt P35439); experiment: NVS_LGIC_rGluNMDA_MK801_Agonist: NovaScreen (NVS) Ligand-Gated Ion Channel Assay for rat Glutamate, MK-801 Agonist Site (GluNMDA_MK801) (AID 2283340)
# In short: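 Radioligand binding at MK-801 site in rat forebrain membranes, 1.5 h incubation, filter-based scintillation counting. Initially 25 uM in duplicate; actives then run in concentration-response up to 50 uM, fitted for gain of signal versus DMSO.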
# NCBI gene 100848466 = experiment: NVS_NR_bPR: NovaScreen (NVS) Nuclear Receptor Binding Assay for bovine Progextron Receptor (PR) (AID 2283343);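 note: actives lower bound radioligand signal below DMSO meaning displacement of the label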
# In short: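 Membranes from bovine uterus; radiolabelled ligand plus test chemical; 18 h; scintillation read-out. Activity = signal loss vs DMSO. Primary: 25 uM, duplicate; secondary: concentration series.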
# [11] = biological target: chimpanzee Androgen Receptor (AR), AR (gene 747460) (UniProt O97775); experiment: NVS_NR_cAR: NovaScreen (NVS) Nuclear Receptor Binding Assay for chimpanzee Androgen Receptor (AR) (AID 2283346);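 note: radioligand displacement from AR measured by scintillation counting in a cell-free assay; a loss of bound radioligand signal versus DMSO counts as binding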
# In short: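 Cell-free competition binding with insect-cell (Sf9/Sf21) extracted chimpanzee AR; scintillation signal from lysate at 72 h. Screened in duplicate at 25 uM, then concentration-response for actives; fitting relative to DMSO.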
# [12] = biological target: bovine Estrogen Receptor (ER), ESR1 (gene 407238) (UniProt P49884); experiment: NVS_NR_bER: NovaScreen (NVS) Nuclear Receptor Binding Assay for bovine Estrogen Receptor (ER) (AID 2283345);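 note: actives lower the bound radioligand count which means they displace the ER ligand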
# In short: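 Bovine uterine membranes; tritiated or iodinated radioligand; competitive displacement; 18 h; scintillation read; DMSO negative control; 25 uM duplicates, then concentration series for actives.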
# [13] = biological target: T1, Estrogen receptor (Homo sapiens) + Estrogen receptor beta (Homo sapiens) (UniProt P03372+Q92731); experiment: OT_ER_ERaERb_1440: Odyssey Thera (OT) 24-hour HEK293T Protein-Complementation Assay for Estrogen Receptor-alpha/-beta Homodimer (AID 2283356);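 note: heteromer of ER alpha and ER beta binding domains; hits raise reporter fluorescence and both agonists and antagonists give an increase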
# In short: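 24 h exposure; HEK293T PCA cells with ERα/ERβ LBD fragments; signal rise in nuclear or whole-cell fluorescence over vehicle.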
# [14] = biological target: T1, Estrogen receptor (Homo sapiens) + Estrogen receptor beta (Homo sapiens); experiment: OT_ER_ERaERb_0480: Odyssey Thera (OT) 8-hour HEK293T Protein-Complementation Assay for Estrogen Receptor-alpha/-beta Heterodimer (AID 2283352)
# In short: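 Human HEK293T cells were treated for 8 hours and receptor heterodimerisation was detected through reconstitution of a fluorescent reporter split between ER-alpha and ER-beta ligand-binding domains. Activity was analysed as gain of signal against DMSO.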
# [15] = biological target: rat Mineralocorticoid Receptor (MR), Nr3c2 (gene 25672) (UniProt P22199); experiment: NVS_NR_rMR: NovaScreen (NVS) Nuclear Receptor Binding Assay for rat Mineralocorticoid Receptor (MR) (AID 2283355)
# In short: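 Adrenalectomized rat brain supernatant was dosed with test chemical, then radioligand binding was measured by scintillation counting at 24 h. Initial testing ran in duplicate at 25 uM, followed by concentration series for actives.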
# [16] = biological target: Small conductance calcium-activated potassium channel protein 1 (Rattus norvegicus) (UniProt P70606); experiment: NVS_IC_rKCaCh: NovaScreen (NVS) Ion Channel Assay for rat Potassium Channel, Ca2+ Act., VI (KCaCh) (AID 2283336)
# In short: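 Radioligand binding to rat forebrain membranes, cell-free, read 1 hour after dosing by filter-based scintillation counting. Compounds first run in duplicate at 25 uM, actives then in concentration series; loss of signal vs DMSO indicates displacement.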
# [17] = biological target: bovine Gamma-Aminobutyric Acid Type A Receptor Agonist (GABAR Agonist), GABRA1 (gene 780973) (UniProt P08219); experiment: NVS_LGIC_bGABAR_Agonist: NovaScreen (NVS) Ligand-Gated Ion Channel Assay for bovine Gamma-Aminobutyric Acid Type A Receptor Agonist (GABAR Agonist) (AID 2283338)
# In short: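 Radioligand binding to bovine cerebellar membranes in agonist format, read by filter-based scintillation counting after 1 h. Primary screen in duplicate at 25 uM, with actives followed in concentration series. Gain of signal versus DMSO.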
# [18] = biological target: human Constitutive Androstane Receptor (CAR), NR1I3 (gene 9970) (UniProt Q14994); experiment: NVS_NR_hCAR_Antagonist: NovaScreen (NVS) Nuclear Receptor Binding Assay for human Constitutive Androstane Receptor Antagonism (CAR) (AID 2283344)
# In short: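 Cell-free TR-FRET binding read 1 h after dosing, antagonist mode; loss of signal versus DMSO baseline. Primary screen in duplicate at a single 25 uM; actives retested in concentration series.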
# [19] = biological target: Bile acid receptor (Homo sapiens) (UniProt Q96RI1); experiment: NVS_NR_hFXR_Antagonist: NovaScreen (NVS) Nuclear Receptor Binding Assay for human Farnesoid X Receptor Antagonism (FXR) (AID 2283350)
# In short: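 Cell-free TR-FRET ligand-binding read-out on human FXR (NR1H4) in antagonist mode, measured 1 h after dosing. Primary screen in duplicate at 25 uM, actives retested in concentration series; signal loss scored versus DMSO.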
# Androgen Receptor/SRC-1 Co-activator, AR (gene 367), sequence (P10275 whole entry, looked up, the tested form may be a part): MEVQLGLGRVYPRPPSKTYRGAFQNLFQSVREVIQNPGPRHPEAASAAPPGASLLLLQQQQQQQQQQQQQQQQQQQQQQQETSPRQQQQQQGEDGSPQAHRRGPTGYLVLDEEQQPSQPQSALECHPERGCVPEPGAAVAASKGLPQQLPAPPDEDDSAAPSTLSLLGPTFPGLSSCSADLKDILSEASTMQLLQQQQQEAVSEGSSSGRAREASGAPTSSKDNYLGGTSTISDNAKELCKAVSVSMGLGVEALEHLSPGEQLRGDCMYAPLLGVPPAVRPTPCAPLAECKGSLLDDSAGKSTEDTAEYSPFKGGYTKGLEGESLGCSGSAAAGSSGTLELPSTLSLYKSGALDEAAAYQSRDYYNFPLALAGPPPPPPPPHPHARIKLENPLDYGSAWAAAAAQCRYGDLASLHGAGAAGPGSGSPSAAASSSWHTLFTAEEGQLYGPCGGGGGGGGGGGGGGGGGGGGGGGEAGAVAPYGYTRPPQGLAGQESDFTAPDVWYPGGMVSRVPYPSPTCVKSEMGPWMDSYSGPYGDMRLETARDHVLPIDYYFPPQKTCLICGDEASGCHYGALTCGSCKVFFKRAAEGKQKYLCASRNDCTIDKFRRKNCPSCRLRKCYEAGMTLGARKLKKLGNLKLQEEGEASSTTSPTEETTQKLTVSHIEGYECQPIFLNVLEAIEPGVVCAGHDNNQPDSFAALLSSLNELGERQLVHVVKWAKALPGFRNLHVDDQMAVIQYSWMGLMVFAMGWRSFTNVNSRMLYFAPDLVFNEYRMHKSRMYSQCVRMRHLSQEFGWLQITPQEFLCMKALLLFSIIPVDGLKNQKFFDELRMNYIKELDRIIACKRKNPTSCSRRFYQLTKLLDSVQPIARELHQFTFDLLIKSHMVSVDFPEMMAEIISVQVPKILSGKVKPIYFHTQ
# Estrogen receptor beta (Homo sapiens), sequence (Q92731 whole entry, looked up, the tested form may be a part): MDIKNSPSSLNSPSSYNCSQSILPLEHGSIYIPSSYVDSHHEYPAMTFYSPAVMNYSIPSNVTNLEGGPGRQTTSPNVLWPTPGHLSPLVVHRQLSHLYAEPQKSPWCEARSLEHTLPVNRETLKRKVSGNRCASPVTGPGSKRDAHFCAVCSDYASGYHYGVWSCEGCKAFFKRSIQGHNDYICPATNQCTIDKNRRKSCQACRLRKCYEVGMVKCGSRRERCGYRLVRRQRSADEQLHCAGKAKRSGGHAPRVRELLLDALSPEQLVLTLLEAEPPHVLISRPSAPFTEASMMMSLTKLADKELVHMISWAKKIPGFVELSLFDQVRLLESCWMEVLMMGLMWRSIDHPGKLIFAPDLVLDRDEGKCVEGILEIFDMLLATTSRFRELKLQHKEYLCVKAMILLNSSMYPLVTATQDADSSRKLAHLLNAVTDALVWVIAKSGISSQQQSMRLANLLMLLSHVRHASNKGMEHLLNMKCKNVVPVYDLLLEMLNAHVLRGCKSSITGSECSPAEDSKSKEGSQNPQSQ
# Estrogen receptor (Homo sapiens), sequence (P03372 whole entry, looked up, the tested form may be a part): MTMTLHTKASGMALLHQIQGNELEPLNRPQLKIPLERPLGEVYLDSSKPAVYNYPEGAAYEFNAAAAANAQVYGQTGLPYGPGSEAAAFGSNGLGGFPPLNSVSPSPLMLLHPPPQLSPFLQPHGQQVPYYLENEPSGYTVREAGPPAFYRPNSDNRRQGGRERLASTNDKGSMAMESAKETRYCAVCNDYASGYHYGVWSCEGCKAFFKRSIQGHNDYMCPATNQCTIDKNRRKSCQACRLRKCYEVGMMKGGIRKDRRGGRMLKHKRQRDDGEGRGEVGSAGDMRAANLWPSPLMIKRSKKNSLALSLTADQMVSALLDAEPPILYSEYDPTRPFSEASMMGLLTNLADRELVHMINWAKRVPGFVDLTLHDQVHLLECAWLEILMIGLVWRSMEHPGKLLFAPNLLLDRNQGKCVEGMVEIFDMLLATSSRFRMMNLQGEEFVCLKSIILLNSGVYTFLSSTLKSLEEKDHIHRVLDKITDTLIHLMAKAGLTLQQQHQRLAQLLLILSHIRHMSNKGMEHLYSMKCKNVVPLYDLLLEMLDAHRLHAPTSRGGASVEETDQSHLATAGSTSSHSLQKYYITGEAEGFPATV
# T1 sequence (P03372 whole entry, looked up, the tested form may be a part): as above
# T1 sequence (Q92731 whole entry, looked up, the tested form may be a part): as the sequence (Q92731 whole entry, looked up, the tested form may be a part) above
# rat Glycine Receptor, Strychnine-sensitive (GlyRStrySens), Glra1 (gene 25674), sequence (P07727 whole entry, looked up): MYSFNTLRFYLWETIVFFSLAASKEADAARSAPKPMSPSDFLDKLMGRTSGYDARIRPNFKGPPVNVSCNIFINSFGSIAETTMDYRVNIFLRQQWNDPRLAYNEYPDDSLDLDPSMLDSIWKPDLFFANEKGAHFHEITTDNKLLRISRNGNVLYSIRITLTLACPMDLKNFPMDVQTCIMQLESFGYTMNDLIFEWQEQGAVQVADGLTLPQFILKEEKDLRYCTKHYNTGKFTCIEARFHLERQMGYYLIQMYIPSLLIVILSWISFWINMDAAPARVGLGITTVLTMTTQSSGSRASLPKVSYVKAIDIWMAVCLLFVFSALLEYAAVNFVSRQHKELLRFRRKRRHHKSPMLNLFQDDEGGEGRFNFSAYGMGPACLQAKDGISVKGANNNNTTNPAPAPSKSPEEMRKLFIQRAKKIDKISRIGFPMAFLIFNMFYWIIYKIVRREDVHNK
# chimpanzee Androgen Receptor (AR), AR (gene 747460), sequence (O97775 whole entry, looked up): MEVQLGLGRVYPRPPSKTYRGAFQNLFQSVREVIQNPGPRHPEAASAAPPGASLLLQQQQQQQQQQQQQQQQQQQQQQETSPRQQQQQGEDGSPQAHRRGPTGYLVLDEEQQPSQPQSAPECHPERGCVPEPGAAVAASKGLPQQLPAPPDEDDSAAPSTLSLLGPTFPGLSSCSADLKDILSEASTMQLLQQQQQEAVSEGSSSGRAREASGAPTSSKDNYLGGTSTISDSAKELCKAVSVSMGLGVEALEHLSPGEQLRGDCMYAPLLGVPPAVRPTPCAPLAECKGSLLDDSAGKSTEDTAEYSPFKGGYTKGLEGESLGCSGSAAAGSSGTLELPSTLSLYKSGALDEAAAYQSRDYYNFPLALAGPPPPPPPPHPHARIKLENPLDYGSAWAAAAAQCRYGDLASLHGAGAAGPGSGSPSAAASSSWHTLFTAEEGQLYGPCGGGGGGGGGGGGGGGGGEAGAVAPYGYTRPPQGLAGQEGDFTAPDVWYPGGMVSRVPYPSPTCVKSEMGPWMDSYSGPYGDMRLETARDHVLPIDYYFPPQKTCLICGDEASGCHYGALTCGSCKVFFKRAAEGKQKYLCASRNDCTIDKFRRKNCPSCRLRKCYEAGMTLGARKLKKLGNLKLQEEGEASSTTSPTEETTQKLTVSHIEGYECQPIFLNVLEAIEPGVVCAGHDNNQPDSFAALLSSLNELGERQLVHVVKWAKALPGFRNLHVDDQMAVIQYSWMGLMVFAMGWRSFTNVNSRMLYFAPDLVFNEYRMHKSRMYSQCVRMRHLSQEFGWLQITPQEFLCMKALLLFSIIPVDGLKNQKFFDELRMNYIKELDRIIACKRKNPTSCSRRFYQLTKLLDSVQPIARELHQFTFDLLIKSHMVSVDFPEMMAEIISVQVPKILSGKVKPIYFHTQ
# bovine Gamma-Aminobutyric Acid Type A Receptor Agonist (GABAR Agonist), GABRA1 (gene 780973), sequence (P08219 whole entry, looked up): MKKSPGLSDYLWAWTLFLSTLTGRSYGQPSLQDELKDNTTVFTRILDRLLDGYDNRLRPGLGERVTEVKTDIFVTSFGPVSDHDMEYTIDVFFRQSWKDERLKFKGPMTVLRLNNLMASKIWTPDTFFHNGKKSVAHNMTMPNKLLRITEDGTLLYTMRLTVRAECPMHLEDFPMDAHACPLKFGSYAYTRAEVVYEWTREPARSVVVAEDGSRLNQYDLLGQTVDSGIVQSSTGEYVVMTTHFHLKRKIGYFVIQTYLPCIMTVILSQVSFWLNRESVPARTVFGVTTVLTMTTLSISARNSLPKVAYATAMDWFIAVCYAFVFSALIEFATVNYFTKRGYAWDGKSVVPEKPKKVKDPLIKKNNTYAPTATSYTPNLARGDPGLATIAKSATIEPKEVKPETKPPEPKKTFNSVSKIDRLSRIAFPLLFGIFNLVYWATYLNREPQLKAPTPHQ
structure (smiles),measurement,setting,value
CCCN(C1CCN(C(=O)C2CCNCC2)CC1)[C@@H]1CCc2ccc(OC)cc2C1,outcome,[1],inactive
same,AC50,[2],16.9 µM (active)
same,outcome,[3],inactive
same,outcome,[4],inactive
same,outcome,[5],inactive
COc1ccc(-n2nc(C(F)F)cc2-c2ccc(S(C)=O)cc2)cc1 (stereo not given),outcome,[6],inactive
same,AC50,[2],25 µM (active)
same,outcome,[7],inactive
same,outcome,[8],inactive
O=C(CCCCCCCCc1cccnc1)N1CCC(C=C(c2ccccc2)c2ccccc2)CC1,outcome,[2],inactive
same,AC50,[3],27.5 µM (active)
same,outcome,[4],inactive
same,outcome,[5],inactive
same,outcome,[9],inactive
CCc1cc(SCc2sc(-c3ccc(C(F)(F)F)cc3)nc2CN2CCN(c3ccc(OC)cc3)CC2)ccc1OCC(=O)O,outcome,[10],inactive
same,AC50,[2],17.7 µM (active)
same,AC50,NCBI gene 100848466,40.3 µM (active)
same,AC50,[11],29 µM (active)
CC/C(=C\C(=N/O)C(N)=O)C(C)[N+](=O)[O-] (stereo not given),outcome,[6],inactive
same,outcome,[12],inactive
same,outcome,[7],inactive
same,outcome,[8],inactive
same,outcome,[13],inactive
same,outcome,[5],inactive
O=P(OC(CCl)CCl)(OC(CCl)CCl)OC(CCl)CCl,AC50,NCBI gene 100848466,8.22 µM (active)
same,AC50,[11],13.3 µM (active)
same,outcome,[7],inactive
same,outcome,[8],inactive
same,outcome,[14],inactive
same,outcome,[15],inactive
same,outcome,[13],inactive
same,outcome,[5],inactive
COCCOc1cc2cc(C(=O)NC3CCN(C(C)C)CC3)n(CC(=O)Nc3ccc(Cl)cn3)c2cn1,AC50,[1],5.21 µM (active)
same,AC50,[2],12.8 µM (active)
same,outcome,[5],inactive
CCn1nc(Cc2ccccc2)cc1C1CCN(C[C@H]2C[C@H](N(C)[C@@H](C(=O)O)C(C)C)C[C@@H]2c2cccc(F)c2)CC1,AC50,[1],16.2 µM (active)
same,AC50,[2],11.4 µM (active)
same,outcome,[7],inactive
same,outcome,[8],inactive
same,outcome,[14],inactive
same,outcome,[13],inactive
same,outcome,[5],inactive
same,outcome,[9],inactive
COc1cccc(-c2ccc(/C=C\CN3CCCCCC3)cc2Cl)c1,outcome,[16],inactive
same,AC50,[1],0.665 µM (active)
same,AC50,[17],10.5 µM (active)
same,outcome,[6],inactive
same,AC50,[2],12.3 µM (active)
same,outcome,[18],inactive
same,outcome,[12],inactive
same,outcome,[7],inactive
same,outcome,[19],inactive
same,outcome,[14],inactive
same,AC50,[13],10.7 µM (active)
same,outcome,[5],inactive
O=C(O)CCN(C1(C(=O)NO)CCCC1)S(=O)(=O)c1ccc(Oc2ccc(F)cc2)cc1,AC50,[17],7.72 µM (active)
same,outcome,[5],inactive
CCN(C(=O)c1cc(C)cc(OC[C@H](C)Nc2ccncc2)c1)C(C)C,AC50,[1],6.56 µM (active)
same,AC50,[2],16.9 µM (active)
same,outcome,[5],inactive
